The full data set covers some 6,500 targets. This sample favours those with a hit. About 2% of all pairs of compound and target were hits. A number with no mark means an inactive call.
compound: COC(=O)C#Cc1ccccc1 [methyl 3-phenylpropiolate]; assay: log2 ratio of iodoacetamide-alkyne labeling of the cysteine site, DMSO over compound (competition); higher = stronger covalent engagement of the cysteine by the compound, active = 1 or more; conditions: 500 µM; treatment time 1 h; system: HEK293T cell lysate
In short: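 Three replicates, each with duplicate channels, were prepared from HEK293T lysate (2 mg/mL) treated with vehicle or electrophile at 500 µM for 1 h at ambient temperature. Iodoacetamide alkyne was then applied for 1 h, and samples were clicked to sCIP-TMT reagents, pooled, trypsin-digested overnight at 37 °C, enriched on streptavidin, acid-eluted and analysed on Orbitrap Eclipse LC-MS/MS with FAIMS, with FragPipe quantification. The log2 competition ratio per cysteine is the mean control-channel divided by the mean compound-channel reporter intensity. Cysteines quantified in only one replicate were left out.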

UniProt Q9Y4K1, sequence (Q9Y4K1 whole entry, looked up): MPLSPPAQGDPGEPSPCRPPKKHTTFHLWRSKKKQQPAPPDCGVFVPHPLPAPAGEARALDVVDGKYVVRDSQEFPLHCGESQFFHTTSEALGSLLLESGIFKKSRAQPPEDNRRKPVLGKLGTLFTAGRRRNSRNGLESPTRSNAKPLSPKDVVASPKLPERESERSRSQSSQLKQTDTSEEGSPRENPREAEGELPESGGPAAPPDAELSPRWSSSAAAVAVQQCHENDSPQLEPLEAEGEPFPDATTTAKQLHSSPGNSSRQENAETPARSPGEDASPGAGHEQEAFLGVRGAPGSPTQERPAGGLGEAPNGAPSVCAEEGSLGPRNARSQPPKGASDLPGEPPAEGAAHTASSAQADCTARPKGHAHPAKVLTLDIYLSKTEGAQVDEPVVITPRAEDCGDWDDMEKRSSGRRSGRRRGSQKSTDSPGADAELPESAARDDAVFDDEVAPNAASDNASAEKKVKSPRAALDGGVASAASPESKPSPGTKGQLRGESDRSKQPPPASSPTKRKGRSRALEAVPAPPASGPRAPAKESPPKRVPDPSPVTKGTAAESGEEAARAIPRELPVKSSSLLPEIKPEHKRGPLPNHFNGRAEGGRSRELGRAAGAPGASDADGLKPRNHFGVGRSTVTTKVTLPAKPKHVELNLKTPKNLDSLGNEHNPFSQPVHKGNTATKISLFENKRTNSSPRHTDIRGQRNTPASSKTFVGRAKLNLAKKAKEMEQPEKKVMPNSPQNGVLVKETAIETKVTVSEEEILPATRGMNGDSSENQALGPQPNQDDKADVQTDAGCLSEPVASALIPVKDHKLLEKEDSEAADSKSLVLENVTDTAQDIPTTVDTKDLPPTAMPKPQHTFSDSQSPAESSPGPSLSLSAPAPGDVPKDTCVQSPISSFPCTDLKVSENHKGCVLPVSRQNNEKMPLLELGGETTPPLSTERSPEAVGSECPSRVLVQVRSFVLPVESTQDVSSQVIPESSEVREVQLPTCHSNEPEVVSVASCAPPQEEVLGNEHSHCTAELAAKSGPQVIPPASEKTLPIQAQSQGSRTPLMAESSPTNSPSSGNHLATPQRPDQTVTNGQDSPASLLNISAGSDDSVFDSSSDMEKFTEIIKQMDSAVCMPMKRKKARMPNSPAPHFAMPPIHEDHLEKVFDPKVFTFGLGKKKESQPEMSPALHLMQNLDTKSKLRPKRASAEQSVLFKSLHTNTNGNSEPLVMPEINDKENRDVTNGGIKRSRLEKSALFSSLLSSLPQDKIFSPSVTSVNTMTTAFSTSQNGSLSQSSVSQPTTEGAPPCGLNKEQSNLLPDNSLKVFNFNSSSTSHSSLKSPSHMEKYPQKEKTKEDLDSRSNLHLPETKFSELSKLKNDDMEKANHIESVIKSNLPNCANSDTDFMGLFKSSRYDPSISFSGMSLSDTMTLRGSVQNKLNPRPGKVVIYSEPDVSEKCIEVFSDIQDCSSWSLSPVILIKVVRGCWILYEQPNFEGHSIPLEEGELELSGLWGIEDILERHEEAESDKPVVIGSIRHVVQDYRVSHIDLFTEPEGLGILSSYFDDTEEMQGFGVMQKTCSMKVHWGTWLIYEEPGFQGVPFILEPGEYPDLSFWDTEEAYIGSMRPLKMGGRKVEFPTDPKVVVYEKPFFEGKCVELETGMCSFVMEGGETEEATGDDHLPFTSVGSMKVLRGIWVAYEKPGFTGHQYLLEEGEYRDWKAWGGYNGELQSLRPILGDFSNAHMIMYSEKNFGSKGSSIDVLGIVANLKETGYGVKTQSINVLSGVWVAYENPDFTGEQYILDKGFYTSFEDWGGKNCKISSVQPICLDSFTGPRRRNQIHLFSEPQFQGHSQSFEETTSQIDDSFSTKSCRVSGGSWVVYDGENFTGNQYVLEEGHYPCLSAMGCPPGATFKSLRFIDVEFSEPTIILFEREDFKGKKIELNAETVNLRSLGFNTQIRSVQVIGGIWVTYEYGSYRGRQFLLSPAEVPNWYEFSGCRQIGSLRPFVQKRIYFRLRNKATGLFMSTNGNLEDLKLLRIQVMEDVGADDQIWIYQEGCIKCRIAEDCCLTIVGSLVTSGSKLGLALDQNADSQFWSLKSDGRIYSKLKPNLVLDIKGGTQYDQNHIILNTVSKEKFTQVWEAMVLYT
UniProt Q9Y2P8, sequence (Q9Y2P8 whole entry): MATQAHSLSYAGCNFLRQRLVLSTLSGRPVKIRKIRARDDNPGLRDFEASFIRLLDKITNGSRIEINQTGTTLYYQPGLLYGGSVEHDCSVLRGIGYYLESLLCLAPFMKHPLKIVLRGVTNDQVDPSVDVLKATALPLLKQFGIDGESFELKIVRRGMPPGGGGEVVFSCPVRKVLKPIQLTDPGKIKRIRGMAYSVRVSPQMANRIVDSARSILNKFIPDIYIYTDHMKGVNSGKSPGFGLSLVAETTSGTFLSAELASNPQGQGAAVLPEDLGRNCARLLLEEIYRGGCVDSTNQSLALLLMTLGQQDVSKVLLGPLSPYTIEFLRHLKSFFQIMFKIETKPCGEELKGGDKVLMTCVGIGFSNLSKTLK
UniProt Q9BTW9, sequence (Q9BTW9 whole entry, looked up): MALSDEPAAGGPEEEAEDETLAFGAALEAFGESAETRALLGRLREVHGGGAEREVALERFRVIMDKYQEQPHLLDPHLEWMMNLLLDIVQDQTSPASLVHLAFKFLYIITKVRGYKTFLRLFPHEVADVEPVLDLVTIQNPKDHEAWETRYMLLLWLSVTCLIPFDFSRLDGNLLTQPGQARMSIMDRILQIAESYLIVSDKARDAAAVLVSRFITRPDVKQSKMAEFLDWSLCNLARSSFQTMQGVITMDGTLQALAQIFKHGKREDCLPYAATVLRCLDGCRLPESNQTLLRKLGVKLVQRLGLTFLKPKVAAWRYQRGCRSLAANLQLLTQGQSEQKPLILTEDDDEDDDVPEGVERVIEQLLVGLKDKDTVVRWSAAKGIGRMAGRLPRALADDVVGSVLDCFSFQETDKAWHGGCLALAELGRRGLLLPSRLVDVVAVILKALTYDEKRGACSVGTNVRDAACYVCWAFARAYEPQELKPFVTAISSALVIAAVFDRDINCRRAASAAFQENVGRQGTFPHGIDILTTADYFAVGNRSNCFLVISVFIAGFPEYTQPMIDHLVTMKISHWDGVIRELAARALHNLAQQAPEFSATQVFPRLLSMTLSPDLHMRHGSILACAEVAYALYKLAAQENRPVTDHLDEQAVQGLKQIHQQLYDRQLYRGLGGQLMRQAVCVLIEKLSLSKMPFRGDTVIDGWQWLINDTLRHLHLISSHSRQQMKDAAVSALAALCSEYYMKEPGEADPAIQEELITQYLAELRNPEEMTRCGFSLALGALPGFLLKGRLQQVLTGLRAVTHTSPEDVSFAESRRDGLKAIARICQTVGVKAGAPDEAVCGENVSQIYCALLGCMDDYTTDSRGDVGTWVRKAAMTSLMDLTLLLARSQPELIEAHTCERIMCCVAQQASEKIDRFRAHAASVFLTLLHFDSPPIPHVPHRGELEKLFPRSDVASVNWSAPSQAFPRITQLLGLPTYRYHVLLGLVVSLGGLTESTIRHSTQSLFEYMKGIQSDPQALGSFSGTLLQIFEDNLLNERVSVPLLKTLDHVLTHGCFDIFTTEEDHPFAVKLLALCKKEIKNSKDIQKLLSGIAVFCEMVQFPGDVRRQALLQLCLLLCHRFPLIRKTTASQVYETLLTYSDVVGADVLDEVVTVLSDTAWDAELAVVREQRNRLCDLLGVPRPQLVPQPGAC
UniProt Q9H0K6, sequence (Q9H0K6 whole entry, looked up): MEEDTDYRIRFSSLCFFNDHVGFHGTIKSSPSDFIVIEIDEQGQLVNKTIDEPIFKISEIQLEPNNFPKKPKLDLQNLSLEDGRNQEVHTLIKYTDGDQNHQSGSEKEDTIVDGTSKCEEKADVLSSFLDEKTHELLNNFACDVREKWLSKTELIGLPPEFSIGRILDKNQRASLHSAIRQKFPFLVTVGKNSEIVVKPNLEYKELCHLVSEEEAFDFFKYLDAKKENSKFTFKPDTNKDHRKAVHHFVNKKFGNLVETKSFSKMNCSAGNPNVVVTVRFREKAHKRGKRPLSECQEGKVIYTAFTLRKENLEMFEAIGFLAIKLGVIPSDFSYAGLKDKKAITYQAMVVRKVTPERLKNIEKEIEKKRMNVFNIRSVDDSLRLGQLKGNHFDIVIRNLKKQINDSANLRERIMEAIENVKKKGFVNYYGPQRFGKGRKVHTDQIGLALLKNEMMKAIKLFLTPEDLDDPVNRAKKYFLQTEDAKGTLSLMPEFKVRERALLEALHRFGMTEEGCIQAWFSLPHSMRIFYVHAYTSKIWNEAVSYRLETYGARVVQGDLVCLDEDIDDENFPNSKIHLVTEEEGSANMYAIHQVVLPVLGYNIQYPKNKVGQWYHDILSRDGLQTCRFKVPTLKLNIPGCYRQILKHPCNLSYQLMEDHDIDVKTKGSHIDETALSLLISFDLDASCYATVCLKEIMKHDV
UniProt Q9NVV4, sequence (Q9NVV4 whole entry, looked up): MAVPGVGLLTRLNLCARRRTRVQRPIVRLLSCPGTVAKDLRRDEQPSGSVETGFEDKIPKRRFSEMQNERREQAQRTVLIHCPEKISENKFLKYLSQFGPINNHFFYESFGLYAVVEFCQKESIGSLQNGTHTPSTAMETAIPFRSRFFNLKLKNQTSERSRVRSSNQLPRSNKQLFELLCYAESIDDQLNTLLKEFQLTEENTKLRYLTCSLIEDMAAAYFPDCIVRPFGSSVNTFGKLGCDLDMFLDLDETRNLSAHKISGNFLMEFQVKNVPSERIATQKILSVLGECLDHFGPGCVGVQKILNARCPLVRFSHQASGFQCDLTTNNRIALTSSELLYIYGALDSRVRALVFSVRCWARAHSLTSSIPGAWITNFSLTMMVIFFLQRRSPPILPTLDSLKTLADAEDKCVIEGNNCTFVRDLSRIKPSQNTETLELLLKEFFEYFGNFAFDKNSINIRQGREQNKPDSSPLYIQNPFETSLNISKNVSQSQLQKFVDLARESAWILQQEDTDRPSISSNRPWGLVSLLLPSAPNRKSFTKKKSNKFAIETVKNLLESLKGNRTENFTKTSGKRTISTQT

| Target | log2 ratio of iodoacetamide-alkyne labeling |
| --- | --- |
| TBCD C234 (UniProt Q9BTW9) | 0.281 |
| RCL1 C13 (UniProt Q9Y2P8) | -0.0901 |
| NFU1 C210 (UniProt Q9UMS0) | 1.06 (active) |
| LIMD1 C305 (UniProt Q9UGP4) | 1.43 (active) |
| OSBPL3 C203 (UniProt Q9H4L5) | 0.76 |
| GNL3 C234 (UniProt Q9BVP2) | 0.259 |
| AIM1 C976 (UniProt Q9Y4K1) | 0.347 |
| RBM27 C776 (UniProt Q9P2N5) | 0.232 |
| NOP16 C36 (UniProt Q9Y3C1) | 1.12 (active) |
| AFG3L2 C525 (UniProt Q9Y4W6) | 0.198 |
| UniProt Q9C0E8_C149 | 0.125 |
| MAGED2 C516 (UniProt Q9UNF1) | 0.293 |
| ASPSCR1 C225 (UniProt Q9BZE9) | 1.02 (active) |
| RCC2 C428 (UniProt Q9P258) | 0.696 |
| NCDN C3 (UniProt Q9UBB6) | 1.66 (active) |
| UniProt Q9H1B7_C385 | 0.164 |
| ACIN1 C691 (UniProt Q9UKV3) | 0.212 |
| PUS7L C142 (UniProt Q9H0K6) | -0.0378 |
| UNK C383 (UniProt Q9C0B0) | 0.721 |
| KIF3A C621 (UniProt Q9Y496) | 0.962 |
| MTPAP C242 (UniProt Q9NVV4) | 0.146 |
| UniProt Q9NUQ3_C127 | 0.926 |

Reference: the supplement of paper PMC11006884
